The values below come from PubChem BioAssay (Tox21).

A short description of assay [1]: qHTS assay to identify small molecule antagonists of the glucocorticoid receptor (GR) signaling pathway - cell viability counter screen (AID 720693; further: nearly all actives have a fitted effect of over 55% in size; further: potency means the concentration at half of the fitted maximal effect). (In general: In qHTS, concentration-response curves come from the screen itself.)
Assay [2] in a line: qHTS assay for identifying genotoxic compounds that show differential cytotoxicity against isogenic chicken DT40 cell lines with known DNA damage response pathways - wild type cell line (AID 743012). Further: nearly all actives have a fitted effect of over 60% in size. Further: potency means the concentration at half of the fitted maximal effect. A digest of the protocol:
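First, wild type DT40 cells were plated at 300 per well and equilibrated about 0.5 h at 37 C/5% CO2. Next, compounds in DMSO were added and exposure lasted 40 h. Finally, CellTiter-Glo was added for 30 min at room temperature and luminescence recorded.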

Assay [3] in a line: qHTS assay for identifying genotoxic compounds that show differential cytotoxicity against isogenic chicken DT40 cell lines with known DNA damage response pathways - Rev3 mutant cell line (AID 743014). Further: nearly all actives have a fitted effect of over 55% in size. Further: potency means the concentration at half of the fitted maximal effect.
A short description of assay [4]: qHTS assay for identifying genotoxic compounds that show differential cytotoxicity against isogenic chicken DT40 cell lines with known DNA damage response pathways - Rad54/Ku70 mutant cell line (AID 743015). Further: nearly all actives have a fitted effect of over 60% in size. Further: potency means the concentration at half of the fitted maximal effect.
Assay [5] is described as follows: qHTS assay to identify small molecule antagonists of the androgen receptor (AR) signaling pathway - cell viability counter screen (AID 743033; further: nearly all actives have a fitted effect of over 45% in size; further: potency means the concentration at half of the fitted maximal effect).
Assay [6] concerns the target Androgen receptor (Homo sapiens) (UniProt P10275). The experiment in a line: qHTS assay to identify small molecule antagonists of the androgen receptor (AR) signaling pathway (AID 743035; active means well fitted inhibition curve with a large enough effect in the signal ratio in the repeat runs, not every such curve was filed as active; the % refers to the signal ratio). Put shortly:
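Beta-lactamase FRET read (2 h RT incubation with LiveBLAzer B/G) following 16 h of compound plus R1881 treatment of AR-UAS-bla HEK293 cells, which had been pre-incubated 4 h at 37C.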

Assay [7] shares this target. Briefly: qHTS assay to identify small molecule agonists of the androgen receptor (AR) signaling pathway (AID 743036; active means well fitted activation curve with a large enough effect in the signal ratio in the repeat runs, with a control signal flat, not every such curve was filed as active; the % refers to the signal ratio; further: potency means the concentration at half of the fitted maximal effect). A digest of the protocol: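 Screening used 2,000 AR-bla HEK293 cells per well, treated 16 h at 37C with test compounds in DMSO alongside positive and DMSO-only controls; beta-lactamase activity was then read by LiveBLAzer B/G FRET fluorescence after 2 h at room temperature.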

Assay [8] has the same target. Briefly: qHTS assay to identify small molecule agonists of the androgen receptor (AR) signaling pathway using the MDA cell line (AID 743040; further: nearly all actives have a fitted effect of over 20% in size; further: potency means the concentration at half of the fitted maximal effect). A digest of the protocol: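 MDA-kb2 breast carcinoma cells stably carrying an MMTV-driven luciferase reporter (AR- and GR-responsive) were seeded and held 5 h at 37C, 0% CO2, then exposed to compounds in DMSO for 16 h. Luminescence was read 30 min after ONE-Glo addition.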

Assay [9] is described as follows: qHTS assay to identify small molecule antagonists of the androgen receptor (AR) signaling pathway using the MDA cell line - cell viability counter screen (AID 743041; further: nearly all actives have a fitted effect of over 45% in size; further: potency means the concentration at half of the fitted maximal effect). Put shortly:
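MDA-kb2 AR-luc human breast carcinoma cells (MMTV-luciferase, AR/GR responsive) were treated with compounds plus R1881 agonist for 16 h at 37 °C. Viability was read as CellTiter-Fluor fluorescence in the same wells as the reporter assay.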

The target of assay [10] is Androgen receptor (Homo sapiens) (UniProt P10275). Briefly: qHTS assay to identify small molecule antagonists of the androgen receptor (AR) signaling pathway using the MDA cell line (AID 743042; further: nearly all actives have a fitted effect of over 55% in size; further: potency means the concentration at half of the fitted maximal effect). A digest of the protocol: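 MDA-kb2 cells (human breast carcinoma, stably carrying an MMTV-luciferase reporter responsive to AR and GR) were plated at 3,000 cells/well and preincubated 5 hr at 37C, then given compound plus R1881 agonist for 16 h. ONE-Glo luminescence was read.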
Chain of Androgen receptor (Homo sapiens) (P10275 whole entry, looked up): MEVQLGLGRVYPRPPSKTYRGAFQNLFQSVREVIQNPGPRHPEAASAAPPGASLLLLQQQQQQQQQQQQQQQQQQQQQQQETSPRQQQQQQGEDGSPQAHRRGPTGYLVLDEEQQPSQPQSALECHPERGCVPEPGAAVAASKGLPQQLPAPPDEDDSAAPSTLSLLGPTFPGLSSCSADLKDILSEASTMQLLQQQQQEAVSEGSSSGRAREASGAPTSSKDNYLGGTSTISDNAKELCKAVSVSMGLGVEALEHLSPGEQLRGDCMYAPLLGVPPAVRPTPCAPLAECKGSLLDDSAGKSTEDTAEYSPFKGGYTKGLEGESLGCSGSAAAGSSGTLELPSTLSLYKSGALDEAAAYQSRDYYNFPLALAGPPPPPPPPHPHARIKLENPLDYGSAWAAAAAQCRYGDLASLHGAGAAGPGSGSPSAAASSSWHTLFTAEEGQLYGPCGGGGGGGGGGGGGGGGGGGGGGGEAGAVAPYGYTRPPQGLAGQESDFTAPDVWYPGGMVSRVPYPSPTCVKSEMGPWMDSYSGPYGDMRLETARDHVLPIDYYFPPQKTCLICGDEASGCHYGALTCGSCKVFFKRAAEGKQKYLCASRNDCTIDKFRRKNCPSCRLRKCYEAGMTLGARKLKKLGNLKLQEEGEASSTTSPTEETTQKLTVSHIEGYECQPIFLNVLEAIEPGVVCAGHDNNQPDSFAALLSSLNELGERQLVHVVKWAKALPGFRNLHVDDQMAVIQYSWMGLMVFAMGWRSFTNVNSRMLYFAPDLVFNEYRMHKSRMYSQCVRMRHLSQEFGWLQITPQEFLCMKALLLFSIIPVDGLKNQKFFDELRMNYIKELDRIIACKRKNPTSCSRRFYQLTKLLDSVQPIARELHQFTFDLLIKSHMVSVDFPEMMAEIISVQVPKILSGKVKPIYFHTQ

Inconclusive results are not listed. Calls of active or inactive are those of the source. Unless noted, the call rests on the fitted dose curve; in most records, active means well fitted curve in the direction sought with a large enough effect in the repeat runs; inconclusive means weak or mixed curves; inactive means no such curve, though single readings can be large; an effect the other way counts as inactive or inconclusive.

In the case of `C[N+]1(C)CCN(CC(O)(c2ccccc2)C2CCCCC2)CC1` (configuration not stated), the Potency entry in [1], in assay [2], in assay [3], in assay [4], in assay [5] and in assay [6] was “inactive” each time. Also, the Potency result in assay [7], in assay [8], in [9] and in assay [10] was “inactive” in each case.
For the compound `CC1(C)S[C@@H]2[C@H](NC(=O)C3(N)CCCCC3)C(=O)N2[C@H]1C(=O)O`, the Potency entry in assay [1], in assay [2], in assay [3], in [4], in assay [5] and in assay [6] was “inactive” throughout. Also, the Potency entry in [7], in [8], in assay [9] and in assay [10] was “inactive” each time.
In the case of `O=C[C@H](O)[C@@H](O)[C@H](O[C@H]1O[C@H](CO)[C@@H](O[C@H]2O[C@H](CO)[C@@H](O)[C@H](O)[C@H]2O)[C@H](O)[C@H]1O)[C@H](O)CO`, the Potency result in [1], in assay [2], in assay [3], in assay [4], in assay [5] and in assay [6] was “inactive” throughout. The Potency result in assay [9] and in assay [10] was “inactive” throughout. The Potency is 7.56 µM (active) in [7] and 1.68 µM (active) in [8].
For `CCOC(=O)C1=C(COCCN)NC(C)=C(C(=O)OC)C1c1ccccc1Cl` (configuration not stated), the Potency result in [1], in [5] and in assay [9] was “inactive” each time. The Potency in [2] is 7.5 µM (active); in assay [3] it was 13.3 µM (active); in [4], 13.3 µM (active).
Regarding `CCCCCCCCCCCCCCCCCC(=O)OCCO`, the Potency result in [1], in assay [2], in assay [3], in assay [4], in [5] and in assay [9] was “inactive” in each case.
Consider `CC(CC(c1ccccc1)c1ccccc1)NC(C)(C)C` (configuration not stated), for which the Potency entry in assay [1], in [5] and in [9] was “inactive” in each case. Also, the Potency in [2] was 10.6 µM (active); in assay [3], 23.7 µM (active); in assay [4], 29.8 µM (active).
On to `CCCCC(O)c1ccccc1` (configuration not stated), for which the Potency entry in assay [1], in assay [2], in [3], in [4], in assay [5] and in assay [9] was “inactive” each time.
For `CC[C@@H]1/C=C(\C)C[C@H](C)C[C@H](OC)[C@H]2O[C@@](O)(C(=O)C(=O)N3CCCC[C@H]3C(=O)O[C@H](/C(C)=C/[C@@H]3CC[C@@H](Cl)[C@H](OC)C3)[C@H](C)[C@@H](O)CC1=O)[C@H](C)C[C@@H]2OC`, the Potency result in [1], in assay [2], in assay [3], in [4], in assay [5] and in [9] was “inactive” in each case.
For `Cc1cc2nc3c(=O)[nH]c(=O)nc-3n(C[C@H](O)[C@H](O)[C@H](O)COP(=O)(O)OP(=O)(O)OC[C@H]3O[C@@H](n4cnc5c(N)ncnc54)[C@H](O)[C@@H]3O)c2cc1C`, the Potency entry in assay [1], in assay [2], in [3], in assay [4], in assay [5] and in assay [8] was “inactive” throughout. The Potency entry in [10] is “inactive”.
As to `CC(=O)OC[C@H]1O[C@@H](O[C@H]2[C@H](O)[C@@H](OC(=O)c3ccccc3C(=O)O)[C@H](O)O[C@@H]2COC(C)=O)[C@H](O)[C@@H](OC(=O)c2ccccc2C(=O)O)[C@@H]1O`, the Potency entry in assay [1], in [2], in [3], in [4], in assay [5] and in assay [9] was “inactive” in each case.
As to `O=C(Nc1ccc(Br)cc1)c1cc(Br)c(Br)s1`, the Potency in [1] is 21.3 µM (active); in [2], 26.6 µM (active); in assay [3] it was 33.5 µM (active); in assay [4], 26.6 µM (active); in assay [5] it was 21.3 µM (active). Moreover, the Potency entry in assay [9] was “inactive”.
As to `O=C1/C(=C\c2cccs2)CCC/C1=C\c1cccs1`, the Potency entry in assay [1], in [5], in assay [8] and in assay [10] was “inactive” each time. Further, the figures for the Potency in assay [2], in assay [3] and in [4] were 23.7 µM (active), 26.6 µM (active) and 29.8 µM (active), respectively.
For the compound `O=S(=O)(O)Oc1ccc(C(c2ccc(OS(=O)(=O)O)cc2)c2ccccn2)cc1`, the Potency entry in assay [1], in assay [2], in assay [3], in [4], in assay [5] and in assay [9] was “inactive” throughout.
`CC1CCC(NC(=O)N(CCCl)N=O)CC1` (configuration not stated): the Potency entry in [1], in [2], in [3], in assay [4], in assay [5] and in assay [9] was “inactive” in each case.
Take `C[C@H]1C[C@H]2[C@@H]3CCC4=CC(=O)C=C[C@]4(C)[C@@]3(F)[C@@H](O)C[C@]2(C)[C@@]1(O)C(=O)CCl`: the Potency result in [1], in assay [5] and in [9] was “inactive” in each case. Further, the Potency in [2] was 18.8 µM (active); in assay [3], 26.6 µM (active); in assay [4], 23.7 µM (active).
With `C=CCOc1ccc(CC(=O)O)cc1Cl`, the Potency entry in assay [1], in assay [2], in assay [3], in assay [4], in assay [5] and in assay [9] was “inactive” in each case.
Take `Cc1ccc(S(=O)(=O)NC(=O)N[C@@H](C)Cc2ccccc2)cc1`: the Potency result in assay [1], in assay [2], in assay [3], in assay [4], in assay [5] and in assay [9] was “inactive” throughout.
As for `C[C@]12CC[C@@H]3c4ccc(OS(=O)(=O)O)cc4CC[C@H]3[C@@H]1CCC2=O`, the Potency entry in [1], in [2], in [3], in [4], in [5] and in assay [9] was “inactive” in each case.
Take `CCCCCCOc1ccc(C(=N)N(CCCC)CCCC)c2ccccc12`: the Potency is 13.4 µM (active) in assay [1]; 3.76 µM (active) in [2]; 5.31 µM (active) in assay [3]; 5.96 µM (active) in assay [4]; 15.1 µM (active) in assay [5]; 18.8 µM (active) in assay [9]. In [10], the Potency was 16.8 µM (active). The Potency result in assay [8] is “inactive”.
On to `CCCCc1cc2c(=O)c(C(=O)OC)c[nH]c2cc1OCc1ccccc1`, for which the Potency result in assay [1], in assay [2], in [3], in assay [4], in assay [5] and in assay [9] was “inactive” in each case.
As to `O=C1c2ccccc2C(=O)C1c1ccc(Cl)cc1`, the Potency result in assay [1], in [2], in assay [3], in assay [4], in assay [5] and in assay [8] was “inactive” throughout. Moreover, the Potency entry in assay [10] was “inactive”.
With `CCCCC(F)(F)[C@@]1(O)CC[C@H]2[C@@H](CC(=O)[C@@H]2CCCCCCC(=O)O)O1`, the Potency result in assay [1], in assay [2], in assay [3], in assay [4], in assay [5] and in assay [8] was “inactive” throughout. The Potency entry in [9] and in assay [10] was “inactive” in each case.
Turning to `CC(O)CN(C)C` (configuration not stated), the Potency entry in assay [1], in assay [2], in assay [3], in [4], in assay [5] and in assay [9] was “inactive” throughout.
